According to PubChem BioAssay AID651768 (National Center for Advancing Translational Sciences (NCATS), 2012):
Among all 360,000 compounds or so, about 1,700 (0.47%) were called active. Roughly 2% stayed inconclusive and do not appear here. The sample holds actives, similar compounds and a random draw of the others, so the mix is not that of the screen. A number with no mark means an inactive call. The call rests on the fitted dose curve; in most records, active means well fitted inhibition curve with a large enough effect; inconclusive means small, poorly fitted or top-dose-only effect; inactive means no such curve, though single readings can be large or run the other way.

target: Bifunctional 3'-5' exonuclease/ATP-dependent helicase WRN (Homo sapiens) (UniProt Q14191); assay: qHTS for Inhibitors of WRN Helicase; settings: WRN helicase unwinding, fluorescent forked duplex, kinetic; series mostly up to 114 µM; activity change, negative = inhibition: at the top concentration; further: nearly all actives have a fitted effect of over 55% in size
Sequence (Q14191 whole entry, looked up): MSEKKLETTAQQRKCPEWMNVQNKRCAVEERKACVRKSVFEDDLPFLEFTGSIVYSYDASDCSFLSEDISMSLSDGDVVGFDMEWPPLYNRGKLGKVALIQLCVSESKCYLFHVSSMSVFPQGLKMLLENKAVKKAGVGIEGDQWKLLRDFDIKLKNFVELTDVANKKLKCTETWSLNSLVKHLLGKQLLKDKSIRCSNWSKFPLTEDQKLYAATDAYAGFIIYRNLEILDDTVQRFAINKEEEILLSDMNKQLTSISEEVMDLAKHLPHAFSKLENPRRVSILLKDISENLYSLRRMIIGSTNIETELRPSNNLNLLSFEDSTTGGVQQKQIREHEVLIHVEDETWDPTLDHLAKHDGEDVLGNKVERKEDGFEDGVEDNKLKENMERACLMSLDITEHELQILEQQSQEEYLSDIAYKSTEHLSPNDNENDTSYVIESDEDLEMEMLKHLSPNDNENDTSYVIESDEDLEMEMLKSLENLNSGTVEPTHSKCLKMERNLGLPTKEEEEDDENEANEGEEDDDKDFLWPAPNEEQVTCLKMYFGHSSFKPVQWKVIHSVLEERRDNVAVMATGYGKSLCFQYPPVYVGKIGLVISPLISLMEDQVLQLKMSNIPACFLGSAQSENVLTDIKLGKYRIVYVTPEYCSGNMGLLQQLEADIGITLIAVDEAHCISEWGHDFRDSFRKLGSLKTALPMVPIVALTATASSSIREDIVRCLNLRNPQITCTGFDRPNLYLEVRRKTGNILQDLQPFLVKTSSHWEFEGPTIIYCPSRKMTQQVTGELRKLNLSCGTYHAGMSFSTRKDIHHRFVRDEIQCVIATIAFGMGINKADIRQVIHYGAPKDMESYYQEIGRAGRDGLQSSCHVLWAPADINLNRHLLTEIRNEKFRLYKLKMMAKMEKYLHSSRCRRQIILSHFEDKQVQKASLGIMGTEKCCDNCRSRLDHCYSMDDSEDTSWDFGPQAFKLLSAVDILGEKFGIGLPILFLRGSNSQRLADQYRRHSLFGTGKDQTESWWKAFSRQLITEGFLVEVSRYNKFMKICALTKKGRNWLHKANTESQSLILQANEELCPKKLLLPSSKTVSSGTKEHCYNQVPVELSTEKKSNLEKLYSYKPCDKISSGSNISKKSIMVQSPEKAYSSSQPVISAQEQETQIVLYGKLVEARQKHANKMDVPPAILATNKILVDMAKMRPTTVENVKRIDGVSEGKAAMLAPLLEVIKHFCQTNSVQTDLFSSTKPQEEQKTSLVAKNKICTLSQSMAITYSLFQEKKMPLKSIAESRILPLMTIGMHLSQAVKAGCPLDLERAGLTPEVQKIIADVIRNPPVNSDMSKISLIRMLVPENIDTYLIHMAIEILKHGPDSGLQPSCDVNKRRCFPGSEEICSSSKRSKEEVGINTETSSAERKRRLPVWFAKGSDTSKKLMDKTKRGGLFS
From the text: Inhibition of DNA repair is proposed as a strategy for combating cancer. Synthetic lethality is an approach that exploits preexisting DNA repair deficiencies in certain tumors to develop inhibitors of DNA repair pathways that compensate for the tumor-associated DNA repair deficiency. Because helicases play critical roles in the DNA damage response and in DNA repair, particularly in actively dividing and replicating cells, characterization of synthetic lethal relationships of DNA helicases may be of value in developing improved anticancer treatment strategies; moreover, small molecules that specifically target a given DNA helicase may be useful for understanding its role in cellular nucleic acid metabolism. The goal of this project is to identify small molecule, non-covalent chemical inhibitors of the Werner syndrome (WS) helicase (WRN), which plays an important role in cell proliferation, the replication stress response, and DNA repair. […] The WRN gene product that is defective in the chromosomal instability disorder has DNA helicase and exonuclease activities and interacts with a number of nuclear proteins to maintain genomic stability. We will employ an optimized high-throughput screening assay that utilizes a fluorescence intensity modulation scheme with a fluorophore and quencher positioned near one another within a duplex deoxyoligonucleotide that contains a single forked structure. After a high-throughput screen of the ~350,000-member Molecular Libraries Small Molecule Repository (MLSMR) collection, followed by data analysis and hit selection, a panel of confirmatory, as well as secondary and ternary, assays will be employed to identify high-confidence WRN inhibitors. Structure-activity relationships will be investigated for the top candidate inhibitor series through medchem expansion. These are the results of the primary screening campaign against the MLSMR. NIH Chemical Genomics Center [NCGC] NIH Molecular Libraries Probe Centers Network [MLPCN] MLPCN Grant: MH096530 Assay Submitter (PI): Robert Brosh, National Institute of Aging
Three muL of reagents (buffer in columns 3 and 4 as negative controls; WRN at 20 nM final concentration in columns 1 and 2 as positive controls; columns 5-48 as test reactions) will be dispensed into a 1536-well Greiner black plate via solenoid-valve based nanoliter dispensers. Compounds (23 nL each in columns 5-48) and control (23 nL each in column 2 as dose-response) will be transferred via a Kalypsys pintool equipped with a 1536-pin array. Plates will be incubated for 15 min at room temperature, and then 1 µL of substrate (100 nM forked duplex oligonucleotide and 2 mM ATP final concentrations) will be added to start reaction, and plate will be transferred into a ViewLux high-throughput CCD imager where reaction progress is measured in kinetic mode using standard red-fluorescence optics (excitation filter 525 nm, emission filter 598 nm).
On the % scale 0 is the no-effect control and ±100 the full control effect; potency means the concentration at half of the fitted maximal effect.

Compared with `N#Cc1ccc(OCC(=O)NC(=O)NC2CCS(=O)(=O)C2)cc1` (centres undefined), `CCN(C(=O)COC(=O)/C=C/c1nc2ccccc2s1)C1CCS(=O)(=O)C1` (centres undefined) is lower in “activity change, negative = inhibition” value: 0.741% for the first, -4.22% for the second.

Going from `CC(=O)Nc1ccc(S(=O)(=O)NCC(=O)OCc2cc(=O)oc3ccc4ccccc4c23)cc1` to `Cc1cc(=O)oc2cc(OC(C)C(=O)NCCc3ccc(S(N)(=O)=O)cc3)ccc12` (centres undefined), the “activity change, negative = inhibition” value rises from -10.6% to 6.34%.

First: O=C(N/N=C/c1sc(N2CCCCC2)nc1-c1cccs1)c1cccnc1
Second: N#Cc1c(C(F)(F)F)cc(-c2cccs2)nc1N1CCCCC1
The “activity change, negative = inhibition” value of the first is lower: -17.8% for the first, 2.23% for the second.

Going from `C[C@H]1CN([C@@H](C)CO)C(=O)CCCn2nncc2CO[C@@H]1CN(C)S(=O)(=O)c1cccc(C#N)c1` to `O=C(O)CSc1ccc(S(=O)(=O)N2CCCC2)cn1`, the “activity change, negative = inhibition” value rises from -1.02% to 2.34%.

Compared with `Cc1nnc(SCC(=O)Nc2ncc3c(n2)CC(C)(C)CC3=O)s1`, `CCc1nnc(NC(=O)c2cc(S(=O)(=O)N3CCCCC3)ccc2C)s1` is higher in “activity change, negative = inhibition” value: -12.5% for the first, 0.0692% for the second.

Compared with `O=C1Nc2ccccc2-n2nnnc2C1N1CCN(c2cccc(C(F)(F)F)n2)CC1` (centres undefined), `COc1ccc(S(=O)(=O)N2CCN(CC(=O)N3c4ccccc4CC3C)CC2)cc1OC` (centres undefined) is lower in “activity change, negative = inhibition” value: -3.28% for the first, -4.62% for the second.

Going from `CC1(c2cccc(N)c2)OCCO1` to `O=C(CSC(=S)N1CCOCC1)c1ccccc1`, the “activity change, negative = inhibition” value falls from 4.67% to -0.697%.

Going from `Cc1ccc(NC(=O)OCCNC(=O)c2ccncc2)cc1` to `CCN(CC)CCNCC(=O)Nc1ccc(Oc2ccccc2)cc1`, the “activity change, negative = inhibition” value rises from -1.82% to -0.611%.

First: COCCNC(=O)CSc1nc(N)c(NC(=O)c2ccco2)c(=O)[nH]1
Second: CCc1nnc(NC(=O)c2ccco2)s1
The “activity change, negative = inhibition” value of the first is lower: -1.82% for the first, 22% for the second.

First: O=C(NC1=CC(=O)c2ccccc2C1=O)c1ccccc1
Second: O=C(CSC1=Nc2ccccc2C2=NC(c3ccccc3)C(=O)N12)NCC1CCCO1 (centres undefined)
The “activity change, negative = inhibition” value of the first is lower: -14.7% for the first, -2.26% for the second.

Compared with `CN(C)c1ccc(C(CNC(=O)c2ccc(F)cc2)c2c[nH]c3ccccc23)cc1` (centres undefined), `CCOC(=O)c1cc(-c2ccc(F)cc2)n(CC(=O)NCc2ccccn2)c1C` is higher in “activity change, negative = inhibition” value: -9.89% for the first, 1.61% for the second.

First: CCc1ccccc1NC(=O)CN(c1ccc(OC)cc1OC)S(=O)(=O)c1ccccc1[N+](=O)[O-]
Second: Cc1ccc(S(=O)(=O)N2CCC(=O)N([C@H](COCc3ccccc3)Cc3ccccc3)CC2)cc1
The “activity change, negative = inhibition” value of the first is lower: -11.4% for the first, 5.73% for the second.

Going from `CCC1OC(C2CC2)CC2=C1C(=O)OC(C)(C)O2` (centres undefined) to `CSc1nnc(C2CCCN(CC(=O)Nc3ccccc3N3CCOCC3)C2)n1C(C)C` (centres undefined), the “activity change, negative = inhibition” value rises from 1.03% to 1.51%.

First: C=CCN1CCN(c2ccncc2S(=O)(=O)N2CCN(C)CC2)CC1
Second: CN1CCN(c2ccc(NC(=O)c3cc(Cl)c4c(c3)OCCO4)cc2)CC1
The “activity change, negative = inhibition” value of the first is higher: -5.89% for the first, -10.8% for the second.

Going from `Cn1cnnc1SCC(=O)Nc1ccc(N2CCOCC2)cc1` to `O=C(c1cc2cc(Br)cc(Br)c2oc1=O)N1CCOCC1`, the “activity change, negative = inhibition” value rises from 3.56% to 18.6%.

Compared with `CC(C)NC(=S)Nc1cccc2cnccc12`, `Cc1ccccc1-c1nc(NC(C)C)nc2cc(-c3ccccc3)sc12` is higher in “activity change, negative = inhibition” value: -2.33% for the first, 1.98% for the second.

First: O=C(Nc1ccc(OC(F)(F)F)cc1)c1ccc2c(c1)no[n+]2[O-]
Second: O=C(COC(=O)c1cnccn1)Nc1ccc(Cl)cc1C(F)(F)F
The “activity change, negative = inhibition” value of the first is lower: -31.1% for the first, -3.76% for the second.

Going from `O=C(O)CSC(NC(=O)c1cccnc1)(C(F)(F)F)C(F)(F)F` to `NC(=O)CSC1=Nc2ccccc2C2=NC(CCC(=O)NCc3ccc(F)cc3)C(=O)N12` (centres undefined), the “activity change, negative = inhibition” value falls from -5.55% to -10%.

With `Cc1ccc(CCC(=O)Nc2ncc(Cc3cc(Cl)ccc3Cl)s2)o1` the “activity change, negative = inhibition” value was -18.6%.

In the case of `CC1=C/C(=N\OS(=O)(=O)c2ccccc2)C=CC1=O`, the Potency is reported as 31.6 µM (active).
With `COCCNC(=O)Nc1ccc2nc(-c3ccco3)c(-c3ccco3)nc2c1` the Potency was 14.1 µM (active).
For `CC(=O)N(C1=C(Cl)C(=O)c2ccccc2C1=O)c1ccc(C(=O)O)cc1`, the Potency was 35.5 µM (active).
`CCc1ccc2nc3sc(C(=O)Nc4nnc(CC)s4)c(N)c3cc2c1` was tested, and the Potency was 22.4 µM (active).
In the case of `N#Cc1c(N2CCCCC2)nc(N)c2c(N)nc(SCC(=O)O)cc12`, the Potency is reported as 50.1 µM (active).
For `C=CC(=O)Nc1ccc(Nc2ccnc(Nc3ccc(N4CCN(C)CC4)cc3)n2)cc1`, the Potency was 50.1 µM (active).
With `O=S(=O)(O)c1cc2onnc2c2ccccc12` the Potency was 56.2 µM (active).
With `CCN(CC)CCOc1ccc2c(c1)C(=NNC(=O)c1ccccn1)c1cc(OCCN(CC)CC)ccc1-2` the Potency was 35.5 µM (active).
In the case of `CN(CCOc1ccc(CC2SC(=O)NC2=O)cc1)c1ccccn1` (centres undefined), the Potency is reported as “inactive”.
For `Cc1ccc(Cc2cnc(N)s2)o1`, the Potency was 44.7 µM (active).
In the case of `O=C(CSC(=S)N1CCOCC1)c1cc(Br)cc(Br)c1O`, the Potency is reported as 56.2 µM (active).
With `CC(C)C1N=C2c3ccccc3N=C(SCC(=O)c3ccc(O)c(O)c3)N2C1=O` (centres undefined) the Potency was 17.8 µM (active).
